Each structure is given as a SMILES string. Activity calls are given as the source filed them.

One assay has as its target Albumin (Bos taurus) (UniProt P02769). In words: compounds binding labelled BSA control protein – biochemical, small-molecule microarray, Alexa647 label, 635/667 nm fluorescence, artefact control for SMM control protein annotation, profiling panel (AID 1118).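 Further: score merges 667 nm emission intensity and signal-to-noise per printed compound spot.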 The conditions noted are these: BSA-A647 binding, fluorescence 635 nm, higher = more signal.
A short description of assay [1]: probe aXIP binding to arrayed compounds – biochemical, NeuroSMM set, 635/667 nm fluorescence, primary screen (AID 1119).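 Further: probe is the protein aXip251-270 applied at 1 µg/mL to compound-printed slides; binding of probe to printed compounds measured as 667 nm fluorescence plus signal to noise.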 To be noted: small-molecule microarray, higher = more signal, called active from +8 up or from −8 down.
Assay [2] in a line: probe aNOTCH3 binding on compound microarray – biochemical, small-molecule microarray, 635/667 nm fluorescence, primary screen (AID 1120).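 Further: probe is a biotin-tagged antibody raised against NOTCH3 rather than NOTCH3 protein; score merges spot fluorescence near 667 nm with spot signal to noise.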 To be noted: higher = more signal.
The nature of assay [3]: probe aNOTCH2 binding on compound microarray – biochemical, small-molecule microarray, 635/667 nm fluorescence, primary screen (AID 1121).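 Further: score merges feature fluorescence read at 667 nm with its signal to noise.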 To be noted: higher = more signal.
Assay [4] deals with Carbonic anhydrase 2 (Homo sapiens) (UniProt P00918). In words: compounds binding carbonic anhydrase 2 – biochemical, small-molecule microarray, Alexa647-labelled CAII, profiling panel (AID 1122). The conditions noted are these: CAII-A647 binding fluorescence, higher = more signal.
Assay [5] can be described thus: COS7 lysate on small-molecule microarray, probe aHis, 635 nm (AID 1123).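 Further: z-score combines 667nm fluorescence intensity with signal-to-noise per printed compound spot.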 To be noted: COS7 cell lysate, fluorescence, higher = more signal.
The nature of assay [6]: probe aLAP1 signal on lysate-treated microarray – cell lysate, small-molecule microarray, COS7 lysate, primary screen (AID 1124).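 Further: lysate comes from COS7 cells expressing LAP1 and is applied at 0.3 µg/mL; score merges spot fluorescence near 667 nm with signal-to-noise over triplicate slides.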 The conditions noted are these: probe aLAP1, fluorescence, higher = more signal.
Another assay deals with Sam68 (KHDRBS1). The assay can be described thus: compounds binding KHDRBS1 protein – biochemical, small-molecule microarray, 635 nm fluorescence, primary screen (AID 1125).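 Further: score merges 667 nm channel intensity with signal to noise over triplicate slides.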 The conditions noted are these: higher = more signal.
Assay [7] relates to Chordin-like protein 2 (CHRDL2). In words: compounds binding chordin-like 2 – biochemical, small-molecule microarray, 635 nm fluorescence, primary screen (AID 1126).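 Further: printed compound slides probed with Chrdl2 protein at 4 µg/mL for 1 h at 4 C; score merges 667 nm emission intensity with signal to noise over three replicate slides.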 To be noted: fluorescence 635 nm, higher = more signal.
The target in assay [8] is Concanavalin-A (Canavalia ensiformis) (UniProt P02866). The assay can be described thus: compounds binding concanavalin A lectin – biochemical, small-molecule microarray, Alexa647 label, 635 nm, artefact control for SMM control protein annotation, primary screen (AID 1127).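 Further: z combines 667 nm emission intensity with signal-to-noise across three replicate slides.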 To be noted: ConA-A647 binding fluorescence, higher = more signal.
Concanavalin-A (Canavalia ensiformis), sequence (P02866 whole entry, looked up): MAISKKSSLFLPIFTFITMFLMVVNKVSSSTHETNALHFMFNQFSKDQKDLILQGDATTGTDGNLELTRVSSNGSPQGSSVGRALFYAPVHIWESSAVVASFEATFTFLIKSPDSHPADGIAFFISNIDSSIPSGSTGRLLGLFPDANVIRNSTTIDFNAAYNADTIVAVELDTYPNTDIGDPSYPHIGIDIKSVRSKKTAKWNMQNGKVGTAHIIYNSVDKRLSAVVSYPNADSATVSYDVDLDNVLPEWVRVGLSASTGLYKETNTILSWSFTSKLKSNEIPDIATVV
Assay [9] is described as follows: compounds binding Alexa647 anti-His antibody – biochemical, small-molecule microarray, 635 nm fluorescence, artefact control for SMM control protein annotation, primary screen (AID 1128).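 Further: score merges feature fluorescence with signal-to-noise for each printed compound spot.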 To be noted: higher = more signal.
Assay [10] relates to Human papillomavirus type 1a E7 protein (residues 1-88). The assay can be described thus: HPV1a E7 small-molecule binders, primary screen, biochemical, small-molecule microarray, residues 1-88, 635 nm (AID 1129). The conditions noted are these: small-molecule microarray binding, fluorescence 635 nm; higher = more signal.
In assay [11] the target is Focal adhesion kinase 1 (Homo sapiens) (UniProt Q05397). In words: PTK2 protein binding on printed compound slides – biochemical, small-molecule microarray, 635/667 nm fluorescence, BSA, DTT, primary screen (AID 1130).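 Further: composite of spot emission at 667 nm and signal to noise over triplicate slides.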 The conditions noted are these: 635 nm fluorescence, higher = more signal.
Focal adhesion kinase 1 (Homo sapiens), sequence (Q05397 whole entry, looked up): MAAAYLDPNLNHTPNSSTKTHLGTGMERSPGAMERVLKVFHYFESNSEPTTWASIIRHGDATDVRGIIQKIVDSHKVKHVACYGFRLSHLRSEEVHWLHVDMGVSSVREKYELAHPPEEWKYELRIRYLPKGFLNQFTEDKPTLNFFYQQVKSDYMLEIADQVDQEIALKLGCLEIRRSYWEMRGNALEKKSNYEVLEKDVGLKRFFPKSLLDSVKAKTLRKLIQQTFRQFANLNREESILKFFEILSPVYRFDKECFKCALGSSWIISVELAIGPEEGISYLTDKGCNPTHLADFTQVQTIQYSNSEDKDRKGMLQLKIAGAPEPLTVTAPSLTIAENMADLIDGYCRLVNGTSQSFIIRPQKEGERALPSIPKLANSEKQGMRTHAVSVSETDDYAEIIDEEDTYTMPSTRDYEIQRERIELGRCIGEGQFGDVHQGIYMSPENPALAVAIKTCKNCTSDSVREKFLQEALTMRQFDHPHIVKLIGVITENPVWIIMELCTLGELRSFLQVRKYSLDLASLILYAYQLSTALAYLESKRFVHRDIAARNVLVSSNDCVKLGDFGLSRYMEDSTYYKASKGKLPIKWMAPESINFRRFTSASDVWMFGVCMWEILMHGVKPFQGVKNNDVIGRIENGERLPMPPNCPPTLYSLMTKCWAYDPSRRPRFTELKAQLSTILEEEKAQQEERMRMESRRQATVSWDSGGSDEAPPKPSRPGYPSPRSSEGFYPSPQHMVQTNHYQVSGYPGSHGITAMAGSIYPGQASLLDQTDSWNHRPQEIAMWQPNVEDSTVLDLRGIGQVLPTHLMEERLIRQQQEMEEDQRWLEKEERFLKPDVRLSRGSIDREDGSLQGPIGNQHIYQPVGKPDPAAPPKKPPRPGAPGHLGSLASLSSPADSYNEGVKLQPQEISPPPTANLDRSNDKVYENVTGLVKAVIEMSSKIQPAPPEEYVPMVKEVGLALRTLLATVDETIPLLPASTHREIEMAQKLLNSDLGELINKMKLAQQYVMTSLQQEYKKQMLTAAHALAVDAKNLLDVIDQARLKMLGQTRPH
The test system of assay [12] is Fibrinogen (Alexa647-labelled). The assay can be described thus: Alexa647-fibrinogen binding to printed small molecules – biochemical, small-molecule microarray, 635/667 nm fluorescence, artefact control for SMM control-protein annotation, profiling panel (AID 1131).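 Further: z-score merges 667 nm fluorescence with per-spot signal-to-noise over triplicate slides.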 The conditions noted are these: fibrinogen-A647 binding fluorescence, higher = more signal.
For assay [13], the target named is Follistatin (Homo sapiens) (UniProt P19883). The assay can be described thus: FST protein binding to printed compounds – biochemical, small-molecule microarray, 635/667 nm fluorescence, primary screen (AID 1132). To be noted: 635 nm fluorescence, higher = more signal.
Follistatin (Homo sapiens), sequence (P19883 whole entry, looked up): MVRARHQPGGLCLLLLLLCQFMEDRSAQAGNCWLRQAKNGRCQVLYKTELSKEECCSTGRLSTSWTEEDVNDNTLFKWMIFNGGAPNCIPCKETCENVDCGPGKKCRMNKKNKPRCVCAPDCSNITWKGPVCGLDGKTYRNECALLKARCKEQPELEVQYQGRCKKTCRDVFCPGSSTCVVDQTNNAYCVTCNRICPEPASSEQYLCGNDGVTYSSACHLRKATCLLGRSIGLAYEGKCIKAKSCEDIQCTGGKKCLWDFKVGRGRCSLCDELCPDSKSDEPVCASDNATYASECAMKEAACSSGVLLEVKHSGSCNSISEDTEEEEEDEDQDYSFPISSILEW
Assay [14] addresses Fibroblast growth factor 2 (Homo sapiens) (UniProt P09038). The assay can be described thus: basic fibroblast growth factor binding to printed compounds – biochemical, small-molecule microarray, 635/667 nm fluorescence, primary screen (AID 1133). The conditions noted are these: FGF2, fluorescence 635/667, higher = more signal.
Assay [15] is described as follows: JC-1 mitochondrial potential readout, lung cancer cells – cell-based, A549, JC-1 fluorescence, basal, 24 h, 100 nL, profiling panel (AID 1138).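 Further: A549 lung adenocarcinoma cells under basal conditions with no added stimulus; test concentration not given here.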 The conditions noted are these: higher = more signal.
In the next assay the test system is Lefty1. In words: Lefty1 protein binding to printed compounds – biochemical, small-molecule microarray, 635/667 nm fluorescence, primary screen (AID 1139). The conditions noted are these: fluorescence 635/667, higher = more signal.
Assay [16] deals with wheat germ agglutinin (Triticum aestivum), Alexa647-labelled. In words: Alexa647-WGA lectin binding to printed small molecules – biochemical, small-molecule microarray, 635/667 nm fluorescence, artefact control for SMM control-protein annotation, profiling panel (AID 1140).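 Further: score merges 667 nm feature emission with signal to noise over triplicate slides.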 The conditions noted are these: WGA-A647 binding, 635 nm fluorescence, higher = more signal.
The target in assay [17] is Luciferin 4-monooxygenase (Photinus pyralis) (UniProt P08659). In words: inhibition of purified Photinus pyralis luciferase – biochemical, luminescence, purified enzyme, 2006 set, primary screen (AID 1141).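 Further: cell-free assay with purified firefly luciferase at 100 ng per well in PBS; test concentration not given here.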 To be noted: purified firefly luciferase, SteadyGlo luminescence, 30 min; higher = more signal, called active from +8 up or from −8 down.
Luciferin 4-monooxygenase (Photinus pyralis), sequence (P08659 whole entry, looked up): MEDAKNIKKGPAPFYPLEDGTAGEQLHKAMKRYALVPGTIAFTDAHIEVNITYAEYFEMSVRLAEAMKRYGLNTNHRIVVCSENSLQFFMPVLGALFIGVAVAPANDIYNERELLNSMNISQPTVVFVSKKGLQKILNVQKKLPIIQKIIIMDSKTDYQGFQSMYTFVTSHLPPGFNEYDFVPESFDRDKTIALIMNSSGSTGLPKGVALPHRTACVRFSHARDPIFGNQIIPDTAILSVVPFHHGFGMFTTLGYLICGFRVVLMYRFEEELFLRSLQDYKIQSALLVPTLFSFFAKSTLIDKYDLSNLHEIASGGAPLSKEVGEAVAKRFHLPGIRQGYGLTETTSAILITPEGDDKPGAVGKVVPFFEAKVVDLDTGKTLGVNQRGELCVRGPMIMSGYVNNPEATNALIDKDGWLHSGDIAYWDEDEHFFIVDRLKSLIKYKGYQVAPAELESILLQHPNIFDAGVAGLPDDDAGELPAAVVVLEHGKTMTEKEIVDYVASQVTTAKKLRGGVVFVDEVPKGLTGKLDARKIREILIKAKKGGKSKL

Fibroblast growth factor 2 (Homo sapiens), sequence (P09038 whole entry, looked up): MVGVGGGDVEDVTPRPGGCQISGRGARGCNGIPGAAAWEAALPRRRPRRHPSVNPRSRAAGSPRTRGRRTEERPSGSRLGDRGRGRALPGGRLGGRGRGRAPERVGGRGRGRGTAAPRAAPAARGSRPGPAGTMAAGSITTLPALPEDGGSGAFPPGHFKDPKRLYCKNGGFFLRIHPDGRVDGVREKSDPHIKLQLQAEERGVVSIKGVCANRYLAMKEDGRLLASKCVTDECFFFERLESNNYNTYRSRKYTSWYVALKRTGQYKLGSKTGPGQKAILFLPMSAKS
Albumin (Bos taurus), sequence (P02769 whole entry, looked up): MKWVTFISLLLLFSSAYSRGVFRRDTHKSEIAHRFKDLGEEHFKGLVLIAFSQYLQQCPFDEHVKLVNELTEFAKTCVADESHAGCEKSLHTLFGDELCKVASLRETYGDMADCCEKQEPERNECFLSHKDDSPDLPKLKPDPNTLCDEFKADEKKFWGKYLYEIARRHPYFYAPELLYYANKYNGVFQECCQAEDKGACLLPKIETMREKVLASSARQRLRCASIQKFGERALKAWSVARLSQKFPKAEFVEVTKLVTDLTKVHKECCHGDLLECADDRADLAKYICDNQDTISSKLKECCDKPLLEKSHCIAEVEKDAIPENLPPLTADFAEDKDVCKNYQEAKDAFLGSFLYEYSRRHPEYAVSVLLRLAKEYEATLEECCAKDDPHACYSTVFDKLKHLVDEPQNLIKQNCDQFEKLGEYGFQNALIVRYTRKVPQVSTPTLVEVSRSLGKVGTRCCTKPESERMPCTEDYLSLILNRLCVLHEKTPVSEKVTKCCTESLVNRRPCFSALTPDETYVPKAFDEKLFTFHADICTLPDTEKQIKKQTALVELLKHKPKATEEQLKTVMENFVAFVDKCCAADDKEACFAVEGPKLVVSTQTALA

Consider `[N-]=[N+]=NCc1ccccc1C[C@]1(C(=O)N2CCOCC2)COC(c2ccc(OCCCO)cc2)=N1`, for which the composite z-score with Albumin (Bos taurus) stood at 0.754; in assay [2] it was 0.139; in assay [3], 0.126; in assay [4], 0.71; in assay [5], 0.969; in assay [6], 0.262. In addition, the composite z-score in the assay with Sam68 (KHDRBS1) was 1.22; in assay [7], -0.202; in assay [8], 0.468; in assay [9], 2.22; in [10], 1.19; in assay [11] it was 0.168. Besides, the composite z-score in assay [12] is 0.695; in [13], 0.234; in [14], -0.309; in the assay on Lefty1 it was -0.346; in assay [16] it was 1.01. In addition, the composite Z-score in assay [1] was -0.592 (inactive). The z-score in assay [15] is 2.41; in assay [17] it was -1.21 (inactive).
As to `C=C[C@@H](OC)[C@H](OC(=O)Nc1ccc(SC)cc1)c1ccc(OCCO)cc1`, the composite z-score in the assay with Albumin (Bos taurus) was 0.687; in [2], 0.23; in assay [3], -0.101; in assay [4] it was 0.361; in assay [5], 1.89; in assay [6], 0.35. In addition, the composite z-score in the assay on Sam68 (KHDRBS1) came to 1.34; in assay [7] it was 0.207; in assay [8], 0.89; in assay [9], 2.02; in assay [10], 0.815; in assay [11] it was 0.317. Also, the composite z-score in [12] turned out to be 0.951; in assay [13] it was 1.17; in [14] it was 0.377; in the assay on Lefty1 it was 0.545; in assay [16], 0.653. In assay [1], the composite Z-score was 0.0939 (inactive). The z-score was -1.48 in [15] and -2.25 (inactive) in assay [17].
Take `C=C(COC)C(=O)CC[C@@H](OC(=O)c1cccnc1)c1ccccc1OCCO`: the composite z-score in the assay with Albumin (Bos taurus) is -0.726; in assay [2] it was 0.0237; in assay [3] it was -0.0681; in [4], 0.758; in [5], 0.105; in [6], -0.377. The composite z-score in the assay with Sam68 (KHDRBS1) is -0.356; in [7] it was 0.349; in assay [8] it was 0.484; in assay [9], 2.06; in assay [10], 0.284; in assay [11], -0.54. The composite z-score turned out to be 0.555 in [12]; 0.974 in assay [13]; 1 in assay [14]; 0.139 with Lefty1; 0.287 in [16]. Moreover, the composite Z-score in assay [1] is 0.245 (inactive). Also, the z-score is -0.0536 in assay [15] and -5.44 (inactive) in [17].
Regarding `C=CCC(OC(C)=O)[C@@H]1[C@@H](N(Cc2ccc(-c3cccc(C(F)(F)F)c3)o2)C(=O)Cc2ccc(OC)cc2)c2cc(OCCCO)ccc2N1C(=O)Cc1ccc2ccccc2c1` (stereo not given in full), the composite z-score is 0.315 in the assay with Albumin (Bos taurus); -0.158 in [2]; -0.14 in [3]; -0.121 in assay [4]; 0.631 in [5]; -0.31 in [6]. Besides, the composite z-score was -0.0204 in the assay with Sam68 (KHDRBS1); -0.0929 in assay [7]; -0.0477 in [8]; 0.083 in assay [9]; -1.39 in assay [10]; -0.368 in assay [11]. Moreover, the composite z-score in assay [12] was 0.226; in assay [13] it was 0.131; in assay [14], -0.501; with Lefty1, -0.27; in [16] it was -0.0571. Further, the composite Z-score in assay [1] is -0.0998 (inactive). Further, the results for the z-score in [15] and in assay [17] were -0.451 and 0.149 (inactive), respectively.
For the molecule `C=CC[C@H](OC(=O)Nc1ccc(SC)cc1)c1ccc(OCCO)cc1`, the composite z-score with Albumin (Bos taurus) is -0.0497; in [2], -0.0321; in assay [3], -0.0996; in assay [4], 0.655; in assay [5], -0.365; in assay [6], 0.656. The composite z-score in the assay with Sam68 (KHDRBS1) was -1.12; in assay [7], 0.0241; in assay [8] it was -0.32; in [9], 0.299; in assay [10], -0.444; in assay [11] it was -0.452. Also, the composite z-score in [12] is -1.96; in [13] it was 0.734; in [14] it was 0.144; with Lefty1, 0.34; in [16], 0.61. Moreover, the composite Z-score in assay [1] is 0.154 (inactive). Besides, the z-score was 0.08 in [15] and -1.93 (inactive) in assay [17].

The record behind these values is PubChem BioAssay.
